Consider 36 compounds from PubChem BioAssay (NCI).

Compounds without any hit were thinned out: in the full panel of roughly 79,000, 15% have a hit. Active and inactive are the calls of the source. Cut-off read from the data, not from the text of the source: active = growth inhibition above about 70%; inactive = the rest.

The nature of the first experiment: NCI Yeast Anticancer Drug Screen. Data for the mec2-1 strain (AID 157). To be noted: S. cerevisiae mec2-1 strain, at 50.0 µM (retest, dose inferred, filed as 5.0), active compounds read high. Summed up:
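Each compound was tested on mec2-1 yeast, a strain altered in DNA damage repair or cell cycle control. Growth inhibition is reported relative to vehicle.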
`CN(C)CC(CN(C)C)C(=O)/C=C/c1ccc(Cl)cc1Cl`: the growth inhibition was 99% (active).

On to `c1ccc2c(c1)ccn2CCc1c[nH]c2ccccc12`, for which the growth inhibition was 1% (inactive).

For `Cc1ccccc1NC(=O)c1c(C)oc2c1C(=O)c1ccccc1C2=O`, the growth inhibition is 71% (active).

With `CC(C)OC(=O)NNc1c(Cl)cc(Cl)cc1Cl`, the growth inhibition was 10% (inactive).

`COc1ccc2nc3cccc([N+](=O)[O-])c3c(NCCNCCO)c2c1`: the growth inhibition is 96% (active).

On to `COc1ccc2c(c1)CCCC(Br)C2=O` (configuration not stated), for which the growth inhibition is 78% (active).

In the case of `CCC(OC(C)=O)C1CC(C(C)C)CCC1C` (configuration not stated), the growth inhibition was 34% (inactive).

`O=S(=O)(c1cccc(C(F)(F)F)c1)N1c2ccccc2-n2cccc2C1c1cccnc1` (configuration not stated): the growth inhibition is 97% (active).

Consider `c1ccc(-c2cc(C3CO3)c3ccccc3n2)cc1` (configuration not stated), for which the growth inhibition is 35% (inactive).

Turning to `COc1ccc(/C=C2\SC(=S)N(/C=C3\C(=O)N(c4ccccc4)N=C3C)C2=O)cc1OC`, the growth inhibition is 52% (inactive).

`CC1=CC(=C(c2ccc(N)c(C)c2)c2ccc(N)c(C)c2)C=CC1=N`: the growth inhibition is 97% (active).

As to `CC1C(c2ccccc2)SC(=N)N1C` (configuration not stated), the growth inhibition was 46% (inactive).

Turning to `CC(/C=C/c1ccc([N+](=O)[O-])o1)=N/N1CC(CN2CCOCC2)OC1=O` (configuration not stated), the growth inhibition was 90% (active).

For `C=CC(C)(C)N1C(=O)C(C(C)=O)=C(O)C1Cc1c[nH]c2ccccc12` (configuration not stated), the growth inhibition is -8% (inactive).

In the case of `O=C1c2cccc3cccc(c23)C(=O)N1CCNCCN1C(=O)c2cccc3cccc(c23)C1=O`, the growth inhibition was 4% (inactive).

For the compound `Cc1ccc([N+](=O)[O-])c2c(NCCC[N+](C)(C)[O-])c3ccccc3nc12`, the growth inhibition was 64% (inactive).

`COC(=O)C(Cc1c[nH]c2ccccc12)N1CN(C)c2ccccc2C1=O` (configuration not stated): the growth inhibition was 11% (inactive).

In the case of `O=C(/N=N/C(=O)Oc1ccccc1)Oc1ccccc1`, the growth inhibition was 97% (active).

Regarding `COc1cc([C@@H]2c3cc4c(cc3[C@@H](NC(=O)NO)[C@H]3COC(=O)[C@H]23)OCO4)cc(OC)c1O`, the growth inhibition is -13% (inactive).

With `CC1(C)CC(=O)C(/C=N/c2nc(-c3ccc(Br)cc3)cs2)=C(O)C1`, the growth inhibition was 97% (active).

Regarding `CCOC(=O)/C(=C/c1cccc(Cl)c1)N(CC)CC`, the growth inhibition is 86% (active).

Turning to `CC(C)OC(=O)NNc1cccc(Cl)c1`, the growth inhibition was 96% (active).

With `CCC(=O)C1=C(O)c2cc(OC)ccc2CC1C(=O)OC` (configuration not stated), the growth inhibition was -1% (inactive).

On to `O=S(=O)(NC1CCCC(c2ccccc2)C1)c1ccccc1` (configuration not stated), for which the growth inhibition is -7% (inactive).

Take `COc1ccc2nc3cccc([N+](=O)[O-])c3c(NCCCCCC(=O)O)c2c1`: the growth inhibition was 99% (active).

As for `CCO/C=C1\SC(=S)N(c2ccc(OCC)cc2)C1=O`, the growth inhibition is 86% (active).

For `COc1cc(OC)c(CSCC(NC(=O)OCC2c3ccccc3-c3ccccc32)C(=O)O)c(OC)c1` (configuration not stated), the growth inhibition was 99% (active).

As to `COC(=O)c1ccccc1N=NNc1cccc(SC)c1`, the growth inhibition is 39% (inactive).

Turning to `CC1=NN(C(=O)c2ccccc2O)C(=O)/C1=C/c1ccco1`, the growth inhibition was 93% (active).

For `COc1ccccc1NC(=O)c1ccc(Cl)cc1`, the growth inhibition was -14% (inactive).

With `CC(C)=CCC/C(C)=C/CN1C(=O)C=CC1=O`, the growth inhibition was 99% (active).

As for `O=C1CSC(c2ccccc2)N1c1ccc(-c2ccc(-n3c(-c4ccccc4)nc4ccccc4c3=O)cc2)cc1` (configuration not stated), the growth inhibition was 27% (inactive).

As to `N#CC1OB(O)c2ccccc21` (configuration not stated), the growth inhibition was -27% (inactive).

As for `O=C(NCCNCCNC(=O)c1cc(-c2ccccc2)nc2ccccc12)c1cc(-c2ccccc2)nc2ccccc12`, the growth inhibition was 40% (inactive).

Take `Brc1ccc(B2Nc3ccccc3N2)cc1`: the growth inhibition is 59% (inactive).

`CCOP(=O)(OCC)/C(C#N)=C/c1cccc(Oc2ccccc2)c1`: the growth inhibition was 98% (active).

Staying with this experiment, now noted: S. cerevisiae mec2-1 strain, at 50.0 µM, active compounds read high.
Turning to `CN(C)CC(CN(C)C)C(=O)/C=C/c1ccc(Cl)cc1Cl`, the growth inhibition is 42.2% (inactive).

Turning to `c1ccc2c(c1)ccn2CCc1c[nH]c2ccccc12`, the growth inhibition was 93.4% (active).

As for `Cc1ccccc1NC(=O)c1c(C)oc2c1C(=O)c1ccccc1C2=O`, the growth inhibition is 50.5% (inactive).

As to `CC(C)OC(=O)NNc1c(Cl)cc(Cl)cc1Cl`, the growth inhibition is 3.15% (inactive).

Regarding `COc1ccc2nc3cccc([N+](=O)[O-])c3c(NCCNCCO)c2c1`, the growth inhibition is 89.3% (active).

For the compound `COc1ccc2c(c1)CCCC(Br)C2=O` (configuration not stated), the growth inhibition is 86.2% (active).

On to `CCC(OC(C)=O)C1CC(C(C)C)CCC1C` (configuration not stated), for which the growth inhibition is 24.2% (inactive).

As for `O=S(=O)(c1cccc(C(F)(F)F)c1)N1c2ccccc2-n2cccc2C1c1cccnc1` (configuration not stated), the growth inhibition is 94.8% (active).

`c1ccc(-c2cc(C3CO3)c3ccccc3n2)cc1` (configuration not stated): the growth inhibition is 74.5% (active).

As to `COc1ccc(/C=C2\SC(=S)N(/C=C3\C(=O)N(c4ccccc4)N=C3C)C2=O)cc1OC`, the growth inhibition was 73.2% (active).

As to `CC1=CC(=C(c2ccc(N)c(C)c2)c2ccc(N)c(C)c2)C=CC1=N`, the growth inhibition was 89.6% (active).

Turning to `CC1C(c2ccccc2)SC(=N)N1C` (configuration not stated), the growth inhibition is -5.6% (inactive).

In the case of `CC(/C=C/c1ccc([N+](=O)[O-])o1)=N/N1CC(CN2CCOCC2)OC1=O` (configuration not stated), the growth inhibition is 55.6% (inactive).

With `C=CC(C)(C)N1C(=O)C(C(C)=O)=C(O)C1Cc1c[nH]c2ccccc12` (configuration not stated), the growth inhibition was 58.7% (inactive).

With `O=C1c2cccc3cccc(c23)C(=O)N1CCNCCN1C(=O)c2cccc3cccc(c23)C1=O`, the growth inhibition is 26.4% (inactive).

Consider `Cc1ccc([N+](=O)[O-])c2c(NCCC[N+](C)(C)[O-])c3ccccc3nc12`, for which the growth inhibition is 1.6% (inactive).

On to `COC(=O)C(Cc1c[nH]c2ccccc12)N1CN(C)c2ccccc2C1=O` (configuration not stated), for which the growth inhibition was 50.5% (inactive).

On to `O=C(/N=N/C(=O)Oc1ccccc1)Oc1ccccc1`, for which the growth inhibition was 8.5% (inactive).

`COc1cc([C@@H]2c3cc4c(cc3[C@@H](NC(=O)NO)[C@H]3COC(=O)[C@H]23)OCO4)cc(OC)c1O`: the growth inhibition was -12.1% (inactive).

Regarding `CC1(C)CC(=O)C(/C=N/c2nc(-c3ccc(Br)cc3)cs2)=C(O)C1`, the growth inhibition is 97.5% (active).

As for `CCOC(=O)/C(=C/c1cccc(Cl)c1)N(CC)CC`, the growth inhibition was 78.5% (active).

For the compound `CC(C)OC(=O)NNc1cccc(Cl)c1`, the growth inhibition is 99.2% (active).

Take `CCC(=O)C1=C(O)c2cc(OC)ccc2CC1C(=O)OC` (configuration not stated): the growth inhibition was 13.2% (inactive).

For the compound `O=S(=O)(NC1CCCC(c2ccccc2)C1)c1ccccc1` (configuration not stated), the growth inhibition was 24.6% (inactive).

For the compound `COc1ccc2nc3cccc([N+](=O)[O-])c3c(NCCCCCC(=O)O)c2c1`, the growth inhibition is 91% (active).

Consider `CCO/C=C1\SC(=S)N(c2ccc(OCC)cc2)C1=O`, for which the growth inhibition is 28.2% (inactive).

Turning to `COc1cc(OC)c(CSCC(NC(=O)OCC2c3ccccc3-c3ccccc32)C(=O)O)c(OC)c1` (configuration not stated), the growth inhibition is 99.2% (active).

Turning to `COC(=O)c1ccccc1N=NNc1cccc(SC)c1`, the growth inhibition was 85.7% (active).

In the case of `CC1=NN(C(=O)c2ccccc2O)C(=O)/C1=C/c1ccco1`, the growth inhibition is 87.2% (active).

In the case of `COc1ccccc1NC(=O)c1ccc(Cl)cc1`, the growth inhibition was 11.1% (inactive).

With `CC(C)=CCC/C(C)=C/CN1C(=O)C=CC1=O`, the growth inhibition is 99.7% (active).

For `O=C1CSC(c2ccccc2)N1c1ccc(-c2ccc(-n3c(-c4ccccc4)nc4ccccc4c3=O)cc2)cc1` (configuration not stated), the growth inhibition was 30.7% (inactive).

Take `N#CC1OB(O)c2ccccc21` (configuration not stated): the growth inhibition is 27.9% (inactive).

`O=C(NCCNCCNC(=O)c1cc(-c2ccccc2)nc2ccccc12)c1cc(-c2ccccc2)nc2ccccc12`: the growth inhibition was 96.3% (active).

In the case of `Brc1ccc(B2Nc3ccccc3N2)cc1`, the growth inhibition was 56.8% (inactive).

As to `CCOP(=O)(OCC)/C(C#N)=C/c1cccc(Oc2ccccc2)c1`, the growth inhibition was 93.5% (active).
